Columns and labels:
Mel-DCC-11 = test: cell viability relative to DMSO control (fraction of DMSO control); higher = less cytotoxic, active = 0.5 or less; conditions: 1 µM; 120 h
In short: (§1)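 Patient-derived Mel-DCC-11, its resistant subline Mel-DCC-11-R (alone and with 8 µM of its selecting drug) and NHEM-hTERT immortalized melanocytes were exposed for 120 h to 315 approved anti-cancer drugs at 1 µM in duplicate. Luminescence was read with ATPlite 1step. Viability was normalised to vehicle controls and averaged over duplicates.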

NHEM-hTERT = test: as above; conditions: 1 µM; 120 h
In short: as §1

Mel-DCC-11-R = test: cell viability relative to DMSO control (fraction of DMSO control); higher = less cytotoxic, active = 0.8 or less; conditions: 1 µM, 120 h
In short: as §1

Measured: cell viability

COc1ccc2c(c1OC)C(=O)O[C@@H]2[C@H]1c2c(cc3c(c2OC)OCO3)CC[NH+]1C.[Cl-] [Noscapine hydrochloride]
inactive: Mel-DCC-11 1.12 | NHEM-hTERT 1.13 | Mel-DCC-11-R; vemurafenib co-treatment 0 µM 1.04 | Mel-DCC-11-R; vemurafenib co-treatment 8 µM 1.13

O=C1c2c(O)ccc(O)c2C(=O)c2c(NCCNCCO)ccc(NCCNCCO)c21 [Mitoxantrone]
inactive: Mel-DCC-11 1.26 | NHEM-hTERT 0.695 | Mel-DCC-11-R; vemurafenib co-treatment 0 µM 1.26
active: Mel-DCC-11-R; vemurafenib co-treatment 8 µM 0.574

CC1(C)NC(=O)N(c2ccc([N+](=O)[O-])c(C(F)(F)F)c2)C1=O [Nilutamide]
inactive: Mel-DCC-11 1.09 | NHEM-hTERT 1.19 | Mel-DCC-11-R; vemurafenib co-treatment 0 µM 1.03 | Mel-DCC-11-R; vemurafenib co-treatment 8 µM 0.997

CN(C)C/C=C/C(=O)Nc1cc2c(Nc3ccc(F)c(Cl)c3)ncnc2cc1O[C@H]1CCOC1.O=C(O)/C=C\C(=O)O.O=C(O)/C=C\C(=O)O [Afatinib Dimaleate]
inactive: Mel-DCC-11 0.711 | NHEM-hTERT 1.13 | Mel-DCC-11-R; vemurafenib co-treatment 0 µM 1.03
active: Mel-DCC-11-R; vemurafenib co-treatment 8 µM 0.766

CC(C)C(=O)Nc1ccc([N+](=O)[O-])c(C(F)(F)F)c1 [Flutamide]
inactive: Mel-DCC-11 1.26 | NHEM-hTERT 1.25 | Mel-DCC-11-R; vemurafenib co-treatment 0 µM 1.1 | Mel-DCC-11-R; vemurafenib co-treatment 8 µM 1.21

CNC(=O)c1ccc(N2C(=S)N(c3cnc(C#N)c(C(F)(F)F)c3)C(=O)C23CCC3)cc1F [Apalutamide]
inactive: Mel-DCC-11 1.18 | NHEM-hTERT 1.01 | Mel-DCC-11-R; vemurafenib co-treatment 0 µM 0.958 | Mel-DCC-11-R; vemurafenib co-treatment 8 µM 1.1

CCC1=C[C@@H]2CN(C1)Cc1c([nH]c3ccccc13)[C@@](C(=O)OC)(c1cc3c(cc1OC)N(C)[C@H]1[C@@](O)(C(=O)OC)[C@H](OC(C)=O)[C@]4(CC)C=CCN5CC[C@]31[C@@H]54)C2.O=C(O)[C@H](O)[C@@H](O)C(=O)O.O=C(O)[C@H](O)[C@@H](O)C(=O)O [Vinorelbine Tartrate]
inactive: Mel-DCC-11 0.78 | NHEM-hTERT 0.644 | Mel-DCC-11-R; vemurafenib co-treatment 0 µM 1.04
active: Mel-DCC-11-R; vemurafenib co-treatment 8 µM 0.703

CC=Cc1ccc(OC)cc1 (stereo in doubt) [cis-Anethol]
inactive: Mel-DCC-11 1.19 | NHEM-hTERT 0.759 | Mel-DCC-11-R; vemurafenib co-treatment 0 µM 1.26
active: Mel-DCC-11-R; vemurafenib co-treatment 8 µM 0.591

Nc1nc([O-])c2c(CCc3ccc(C(=O)N[C@@H](CCC(=O)[O-])C(=O)[O-])cc3)c[nH]c2n1.[Na+].[Na+] [Pemetrexed disodium]
inactive: Mel-DCC-11 0.857 | NHEM-hTERT 1.05 | Mel-DCC-11-R; vemurafenib co-treatment 0 µM 0.818 | Mel-DCC-11-R; vemurafenib co-treatment 8 µM 0.881

Cc1c(C(=O)Nc2ccc(N3C[C@@H](C)O[C@@H](C)C3)nc2)cccc1-c1ccc(OC(F)(F)F)cc1 [Sonidegib]
inactive: Mel-DCC-11 1.17 | NHEM-hTERT 1.04 | Mel-DCC-11-R; vemurafenib co-treatment 0 µM 1.03 | Mel-DCC-11-R; vemurafenib co-treatment 8 µM 1.2

CC[C@@]1(O)C(=O)OCc2c1cc1n(c2=O)Cc2cc3c(CN(C)C)c(O)ccc3nc2-1.Cl [Topotecan hydrochloride]
inactive: NHEM-hTERT 0.768
active: Mel-DCC-11 0.346 | Mel-DCC-11-R; vemurafenib co-treatment 0 µM 0.645 | Mel-DCC-11-R; vemurafenib co-treatment 8 µM 0.339

CCCCCOC(=O)Nc1nc(=O)n([C@@H]2O[C@H](C)[C@@H](O)[C@H]2O)cc1F [Capecitabine]
inactive: Mel-DCC-11 1.18 | NHEM-hTERT 1.14 | Mel-DCC-11-R; vemurafenib co-treatment 0 µM 1.04 | Mel-DCC-11-R; vemurafenib co-treatment 8 µM 1.11

CCOc1cc2ncc(C#N)c(Nc3ccc(OCc4ccccn4)c(Cl)c3)c2cc1NC(=O)/C=C/CN(C)C [Neratinib]
inactive: Mel-DCC-11 1.03 | NHEM-hTERT 0.732 | Mel-DCC-11-R; vemurafenib co-treatment 0 µM 1.31
active: Mel-DCC-11-R; vemurafenib co-treatment 8 µM 0.643

COC(=O)C1=C(C)NC(C)=C(C(=O)OC)C1c1ccccc1[N+](=O)[O-] [Nifedipine]
inactive: Mel-DCC-11 1.07 | NHEM-hTERT 1.03 | Mel-DCC-11-R; vemurafenib co-treatment 0 µM 1.1 | Mel-DCC-11-R; vemurafenib co-treatment 8 µM 1.18

Nc1c2ccccc2nc2ccccc12 [Aminacrine]
inactive: Mel-DCC-11 1.43 | NHEM-hTERT 0.915 | Mel-DCC-11-R; vemurafenib co-treatment 0 µM 1.26 | Mel-DCC-11-R; vemurafenib co-treatment 8 µM 1.2

CCCCCCNC(=O)n1cc(F)c(=O)[nH]c1=O [Carmofur]
inactive: Mel-DCC-11 1.58 | NHEM-hTERT 1.17 | Mel-DCC-11-R; vemurafenib co-treatment 0 µM 1.12 | Mel-DCC-11-R; vemurafenib co-treatment 8 µM 1.06

CCc1cn([C@H]2C[C@H](O)[C@@H](CO)O2)c(=O)[nH]c1=O [Edoxudine]
inactive: Mel-DCC-11 0.621 | NHEM-hTERT 0.967 | Mel-DCC-11-R; vemurafenib co-treatment 8 µM 0.802
active: Mel-DCC-11-R; vemurafenib co-treatment 0 µM 0.776

S=P(N1CC1)(N1CC1)N1CC1 [Triethylenethiophosphoramide]
inactive: Mel-DCC-11 0.825 | NHEM-hTERT 0.98 | Mel-DCC-11-R; vemurafenib co-treatment 0 µM 0.91 | Mel-DCC-11-R; vemurafenib co-treatment 8 µM 0.932

CO[C@H]1C[C@@H]2CC[C@@H](C)[C@@](O)(O2)C(=O)C(=O)N2CCCC[C@H]2C(=O)O[C@H]([C@H](C)C[C@@H]2CC[C@@H](OC(=O)C(C)(CO)CO)[C@H](OC)C2)CC(=O)[C@H](C)/C=C(\C)[C@@H](O)[C@@H](OC)C(=O)[C@H](C)C[C@H](C)/C=C/C=C/C=C/1C [Temsirolimus]
active: Mel-DCC-11-R; vemurafenib co-treatment 8 µM 0.786
inactive: Mel-DCC-11 1.38 | NHEM-hTERT 0.758 | Mel-DCC-11-R; vemurafenib co-treatment 0 µM 1.53

Cc1ccc(NC(=O)c2ccc(CN3CCN(C)CC3)cc2)cc1Nc1nccc(-c2cccnc2)n1 [Imatinib]
inactive: Mel-DCC-11 1.15 | NHEM-hTERT 1.24 | Mel-DCC-11-R; vemurafenib co-treatment 0 µM 0.978 | Mel-DCC-11-R; vemurafenib co-treatment 8 µM 1.1

CC/C(=C(\c1ccccc1)c1ccc(OCCN(C)C)cc1)c1ccccc1.O=C(O)CC(O)(CC(=O)O)C(=O)O [Tamoxifen Z-isomer citrate]
inactive: Mel-DCC-11 1.26 | NHEM-hTERT 0.977 | Mel-DCC-11-R; vemurafenib co-treatment 0 µM 0.873 | Mel-DCC-11-R; vemurafenib co-treatment 8 µM 1.16

CCCCCCCCCCCCCC(=O)[O-].CCCCCCCCCCCCCC(=O)[O-].N[C@@H]1CCCC[C@H]1N.[Pt+2] [Miriplatin]
inactive: Mel-DCC-11 1.11 | NHEM-hTERT 1.03 | Mel-DCC-11-R; vemurafenib co-treatment 0 µM 1.04 | Mel-DCC-11-R; vemurafenib co-treatment 8 µM 1.03

N#CC[C@@H](C1CCCC1)n1cc(-c2ncnc3[nH]ccc23)cn1 [S-Ruxolitinib]
inactive: Mel-DCC-11 1.16 | NHEM-hTERT 0.987 | Mel-DCC-11-R; vemurafenib co-treatment 0 µM 1.01 | Mel-DCC-11-R; vemurafenib co-treatment 8 µM 1.28

COC(=O)N[C@@H](C)CNc1nccc(-c2cn(C(C)C)nc2-c2cc(Cl)cc(NS(C)(=O)=O)c2F)n1 [Encorafenib]
active: Mel-DCC-11 0.236 | Mel-DCC-11-R; vemurafenib co-treatment 8 µM 0.74
inactive: NHEM-hTERT 0.972 | Mel-DCC-11-R; vemurafenib co-treatment 0 µM 0.802

O=c1[nH]c(=O)n(C2CCCO2)cc1F (stereo unspecified) [Tegafur]
inactive: Mel-DCC-11 0.785 | NHEM-hTERT 0.922 | Mel-DCC-11-R; vemurafenib co-treatment 0 µM 0.895 | Mel-DCC-11-R; vemurafenib co-treatment 8 µM 0.865

COc1cc2c(Nc3ccc(Br)cc3F)ncnc2cc1OCC1CCN(C)CC1 [Vandetanib]
inactive: Mel-DCC-11 1.16 | NHEM-hTERT 1.02 | Mel-DCC-11-R; vemurafenib co-treatment 0 µM 1.29 | Mel-DCC-11-R; vemurafenib co-treatment 8 µM 1.01

CC(C)Cn1cnc2c(N)nc3ccccc3c21 [Imiquimod]
inactive: Mel-DCC-11 0.985 | NHEM-hTERT 1.31 | Mel-DCC-11-R; vemurafenib co-treatment 0 µM 0.897 | Mel-DCC-11-R; vemurafenib co-treatment 8 µM 1.07

Cc1ccc(=O)n(-c2ccccc2)c1 [Pirfenidone]
inactive: NHEM-hTERT 1.02

CC1=C(/C=C/C(C)=C/C=C/C(C)=C\C(=O)O)C(C)(C)CCC1 [Isotretinoin]
inactive: Mel-DCC-11 1.16 | NHEM-hTERT 1.04 | Mel-DCC-11-R; vemurafenib co-treatment 0 µM 0.938 | Mel-DCC-11-R; vemurafenib co-treatment 8 µM 1.3

CC(C)[C@H](NC(=O)[C@H](CC(=O)O)NC(=O)[C@H](CCCCN)NC(=O)[C@@H](N)CCCNC(=N)N)C(=O)N[C@@H](Cc1ccc(O)cc1)C(=O)O [Thymopentin]
inactive: Mel-DCC-11 1.13 | NHEM-hTERT 1.01 | Mel-DCC-11-R; vemurafenib co-treatment 0 µM 1.21 | Mel-DCC-11-R; vemurafenib co-treatment 8 µM 1.04

O=c1[nH]c(=O)n([C@H]2C[C@H](O)[C@@H](CO)O2)cc1/C=C/Br [Brivudine]
inactive: Mel-DCC-11 0.776 | NHEM-hTERT 1.08 | Mel-DCC-11-R; vemurafenib co-treatment 0 µM 0.809 | Mel-DCC-11-R; vemurafenib co-treatment 8 µM 1.12
